{
  "source": "PubChem BioAssay (Tox21)",
  "note": "Records with an inconclusive call do not appear. Where a call stands in place of a potency, no number is given. A number with no mark means an inactive call. Active and inactive are the calls of the source. Calls follow the shape of the dose curve; as a rule, active = well fitted cell-killing curve with a large enough effect in the repeat runs; inconclusive = weak or mixed curves; inactive = flat fitted curve, though single readings scatter.",
  "data": [
    {"test": "qHTS assay to identify small molecule antagonists of the TGF-beta/Smad signaling pathway - cell viability counter screen (AID 1346824); also: nearly all actives have a fitted effect of over 50% in size", "conditions": "SBE-bla HEK293T viability, CellTiter-Glo luminescence; series mostly up to 76.8 µM", "source_text": "U.S. Tox21 Program National Center for Advancing Translational Sciences [NCATS] NIH Chemical Genomics Center [NCGC] U.S. Environmental Protection Agency [EPA] National Institutes of Environmental Health Sciences [NIEHS] National Toxicology Program [NTP] U.S. Food and Drug Administration [FDA] Tox21 Assay Overview: Transforming growth factor beta (TGF-beta) superfamily consists of a large number of structurally related dimeric proteins that act as hormones or local mediators in regulating a wide range of biological functions. This superfamily includes TGF-betas themselves, the bone morphogenetic proteins (BMPs) and the activins. These ligands induce oligomerization of serine/threonine receptor kinases and phosphorylate the cytoplasmic signaling molecules of Smad protein family. CellSensor SBE-bla HEK 293T cell line (Life Technologies, Carlsbad, CA), responsive to TGF-beta was used to screen Tox21 10K compound library for identification of agonists/antagonists of the Smad signaling pathway. This cell line contains a beta-lactamase reporter gene under control of the Smad binding element (SBE) stably integrated into HEK 293T cells. Also cytotoxicity of the compounds was tested in parallel by measuring the cell viability using CellTiter-Glo assay system in the same wells.\nTox21 Assay Protocol Summary: SBE-bla HEK 293T cells were dispensed at 4,000/well in 5 uL of assay medium into black wall/clear-bottom 1536-well plates using a Multidrop Combi (ThermoFisher Scientific, Waltham, MA) dispenser. After the assay plates were incubated at 37 C and 5% CO2 for an overnight, 23 nL of compounds dissolved in DMSO, positive controls or DMSO only was transferred to the assay plate by a Pintool station (Kalypsys, San Diego, CA). Compound transfer was followed by the addition of 1 uL of 0.25 ng/mL TGF-beta1 or assay buffer using two separate tips of Flying Reagent Dispenser (FRD, Aurora Discovery, San Diego, CA). The assay plates were incubated at 37 C and 5% CO2 for 5 hr. One uL of LiveBLAzer B/G FRET substrate (Life Technologies) was added using a Flying Reagent Dispenser (FRD, Aurora Discovery, San Diego, CA) and the plates were incubated at room temperature for 2 hr. Fluorescence intensity (405 nm excitation, 460 nm and 530 nm emissions) was measured using an Envision plate reader (PerkinElmer, Shelton, CT). For cytotoxicity read, 4 uL of CellTiter-Glo reagent (Promega Corporation, Madison, WI) was added to each well of the assay plates using FRD. After 30 min incubation at room temperature, the luminescence intensity was measured using ViewLux plate reader (PerkinElmer).", "values": [
      {"compound": "Brc1c2ccccc2cc2ccccc12", "Potency": "inactive"},
      {"compound": "C[Si](C)(CCCN)O[Si](C)(C)CCCN", "Potency": "inactive"},
      {"compound": "CCOC(=O)Cc1cccc2ccccc12", "Potency": "inactive"},
      {"compound": "COc1ccnc(CS(=O)c2nc3ccc(OC(F)F)cc3[nH]2)c1OC", "note": "(stereo not given)", "Potency": "inactive"},
      {"compound": "Clc1ccc2c(c1)CCc1cccnc1C2=C1CCNCC1", "Potency": "inactive"},
      {"compound": "CCOC(=O)C(O)c1ccccc1", "note": "(stereo not given)", "Potency": "inactive"},
      {"compound": "O=C(OCCCCCCOC(=O)c1ccccc1)c1ccccc1", "Potency": "inactive"},
      {"compound": "CCCCCC[C@@H](O)C/C=C\\CCCCCCCC(=O)OC", "Potency": "inactive"},
      {"compound": "OC(C#CCN1CCCC1)(c1ccccc1)c1ccccc1", "Potency": "inactive"},
      {"compound": "c1ccc(-c2ccccn2)nc1", "Potency": "inactive"},
      {"compound": "O=C(Cl)c1cc(C(=O)Cl)cc(C(=O)Cl)c1", "Potency": "inactive"},
      {"compound": "OCCNCc1ccccc1", "Potency": "inactive"},
      {"compound": "COc1ccc(C(=O)N2CCN(CC(=O)N3CCOCC3)CC2)cc1", "Potency": "inactive"},
      {"compound": "Nc1ccc([N+](=O)[O-])c(C(F)(F)F)c1", "Potency": "inactive"},
      {"compound": "CN(C)CCOC(c1ccccc1)c1ccc(Br)cc1", "note": "(stereo not given)", "Potency": "inactive"},
      {"compound": "Cc1ccccc1S(=O)(=O)O", "Potency": "inactive"},
      {"compound": "CCC(C)O", "note": "(stereo not given)", "Potency": "inactive"},
      {"compound": "S=C([S-])NCCNC(=S)[S-].[Mn+2]", "Potency": "inactive"},
      {"compound": "O=C(O)c1ccc(-n2nc(-c3ccccc3O)nc2-c2ccccc2O)cc1", "Potency": "inactive"},
      {"compound": "CC(C)O.CC(C)O.CCOC(=O)/C=C(\\C)O.CCOC(=O)/C=C(\\C)O.[Ti]", "Potency": "inactive"},
      {"compound": "O=C(O)c1ccc(S(=O)(=O)O)cc1C(=O)O", "Potency": "inactive"},
      {"compound": "C/C=C/C=C/CO", "Potency": "inactive"},
      {"compound": "C/C(=C(\\CCOP(=O)(O)O)SC(=O)c1ccccc1)N(C=O)Cc1cnc(C)nc1N", "viability change, negative = cytotoxic": "4.01% [at 6.97 µM]"},
      {"compound": "CCn1cc(C(=O)O)c(=O)c2cnc(N3CCNCC3)nc21", "Potency": "inactive"},
      {"compound": "CCCNCC(O)COc1ccccc1C(=O)CCc1ccccc1", "note": "(stereo not given)", "Potency": "inactive"},
      {"compound": "CCCCc1nc2cccnc2n1Cc1ccc(-c2ccccc2-c2nnn[nH]2)cc1", "Potency": "inactive"},
      {"compound": "CCOc1ccc(N=Nc2ccc(/C=C/c3ccc(N=Nc4ccc(OCC)cc4)cc3S(=O)(=O)O)c(S(=O)(=O)O)c2)cc1", "Potency": "inactive"},
      {"compound": "COC(=O)C1=C(C)NC(COC(N)=O)=C(C(=O)OC(C)C)C1c1cccc(Cl)c1Cl", "note": "(stereo not given)", "Potency": "inactive"},
      {"compound": "Nc1cc(C(=O)O)c(O)c(S(=O)(=O)O)c1", "Potency": "inactive"},
      {"compound": "C#C[C@]1(O)CC[C@H]2[C@@H]3CCc4cc(OC5CCCC5)ccc4[C@H]3CC[C@@]21C", "Potency": "inactive"},
      {"compound": "CCCCO", "Potency": "inactive"},
      {"compound": "COc1cc2nc(N(C)CCCNC(=O)C3CCCO3)nc(N)c2cc1OC", "note": "(stereo not given)", "Potency": "inactive"},
      {"compound": "CC[N+]1(CC)CCC(=C(c2ccccc2)c2ccccc2)C1C", "note": "(stereo not given)", "Potency": "inactive"},
      {"compound": "COc1cc2nc(N3CCN(C(=O)C4COc5ccccc5O4)CC3)nc(N)c2cc1OC", "note": "(stereo not given)", "Potency": "inactive"},
      {"compound": "CCNc1cc(O)ccc1C", "Potency": "inactive"},
      {"compound": "CCN(CC)CCOC(=O)C(c1ccccc1)C1CCCCC1", "note": "(stereo not given)", "Potency": "inactive"},
      {"compound": "NC(N)=NCCC[C@H](N)C(=O)O", "viability change, negative = cytotoxic": "7.48% [at 6.97 µM]"},
      {"compound": "CCc1cc(C2=C(C(=O)O)N(c3ccccc3C(F)(F)F)S(=O)(=O)c3ccccc32)cc2c1OCO2", "Potency": "inactive"},
      {"compound": "COc1ccc(C(=O)c2ccc(OC)cc2O)c(O)c1", "Potency": "inactive"},
      {"compound": "O=C(O)CNCC(=O)O", "viability change, negative = cytotoxic": "10.5% [at 6.97 µM]"}
    ]}
  ]
}
